# Measured values: the supplement of paper PMC13380429
# Values without a mark were called inactive.
# Tested on: Vero E6 infected with SARS-CoV-2
# Assay: inhibition of SARS-CoV-2 cytopathic effect; higher = more antiviral protection, active = above 15
# Settings: 48 h
Structure (SMILES),inhibition of SARS-CoV-2 cytopathic effect (1 nM) [%],inhibition of SARS-CoV-2 cytopathic effect (8.33 nM) [%],inhibition of SARS-CoV-2 cytopathic effect (100 nM) [%],inhibition of SARS-CoV-2 cytopathic effect (833.33 nM),inhibition of SARS-CoV-2 cytopathic effect (10000 nM)
COc1ccc(S(=O)(=O)Nc2nc(-c3cccc([N+](=O)[O-])c3)cs2)cc1OC,2.08,4.04,7.06,0.79%,-3.82%
CC(C)(Oc1ccc(Cl)cc1)C(=O)OCCOC(=O)c1cccnc1 [etofibrate],0.78,2.82,0.41,0.22%,-10.1%
Cc1ccc(NC(=O)c2ccc(CN3CCN(C)CC3)cc2)cc1Nc1nccc(-c2cccnc2)n1 [imatinib],2.28,1.75,5.42,7.15%,20.1% (active)
N#CCNC(=O)c1ccc(-c2ccnc(Nc3ccc(N4CCOCC4)cc3)n2)cc1,-0.49,-0.77,-0.33,-4.04%,-6.6%
NS(=O)(=O)c1ccc(NC(=O)Nc2ccc(F)cc2)cc1,1,-1.24,0.78,-1.65%,-0.78%
O=S(=O)(O)c1cc(I)c(O)c2ncccc12 [chiniofon],-0.29,-0.47,-0.93,3.44%,-0.39%
Cc1nn(-c2ccccc2)c(C)c1/C=N/N1CCN(Cc2ccccc2)CC1,-4.74,0.23,-0.84,-0.98%,-0.87%
COc1cc2c(cc1OC)CN(CCc1ccc(NC(=O)c3cccc4c(=O)c5cccc(OC)c5[nH]c34)cc1)CC2 [elacridar],14.2,2.41,0.67,-0.09%,-4.73%
CC(C)c1cc2c(cc1S(=O)(=O)O)[C@@]1(C)CCC[C@@](C)(C(=O)O)[C@@H]1CC2 [ecabet],-2.02,0,-1.76,0.14%,-0.11%
CN1CC[C@@]2(C)c3cc(O)ccc3N(C)[C@@H]12 [eseroline-(-)],0.81,0.96,2.54,3.07%,6.49%
Cc1ccc2c(N3CCN(CCc4cccc(N5CCNC5=O)c4)CC3)cccc2n1,-2.94,-3.04,-3.97,1.55%,1.48%
CC(=O)OC[C@H](N)C(=O)O [O-acetyl-L-serine],0.15,1.11,1.58,1.65%,-0.72%
Cc1ccc(=O)n(-c2ccc(O)cc2)c1,-3.24,-0.95,1.12,2.81%,1.12%
NC(=S)N/N=C/c1ncccc1N [triapine],2.87,-0.48,4.4,3.25%,-6.06%
CS(=O)(=O)N1CCN(Cc2cc3nc(-c4cccc5[nH]ncc45)nc(N4CCOCC4)c3s2)CC1,-1.74,-2.51,6.27,-5.78%,3.43%
Cc1cc2c(cc1CC(=O)c1sccc1S(=O)(=O)Nc1onc(C)c1Cl)OCO2 [sitaxentan],-0.88,-1.81,0.75,1.22%,1.37%
CSc1nc(-c2ccc(F)cc2)c(-c2ccnc(N[C@@H](C)c3ccccc3)c2)[nH]1,-3.63,-2.6,-5.98,-4.77%,1.96%
O=C(c1cn(Cc2cncn2Cc2ccc(Br)cc2)cc1-c1cccc2ccccc12)N1CCOCC1,-2.2,-3.17,-1.58,-0.44%,-3.78%
CC(C)(C)C(=O)OCOC(=O)[C@@H]1N2C(=O)[C@@H](NC(=O)[C@H](N)c3ccccc3)[C@H]2SC1(C)C [pivampicillin],3.04,3.24,2.48,0.64%,-3.25%
OCCNCCCOc1cccc(Cl)c1Cl,1.41,0.45,1.26,0.42%,-19.6%

Structure (SMILES),inhibition of SARS-CoV-2 cytopathic effect (1 nM) [%],inhibition of SARS-CoV-2 cytopathic effect (8.33 nM) [%],inhibition of SARS-CoV-2 cytopathic effect (100 nM) [%],inhibition of SARS-CoV-2 cytopathic effect (833.33 nM),inhibition of SARS-CoV-2 cytopathic effect (10000 nM)
C=C[C@@]1(C)CC(=O)[C@]2(O)[C@@]3(C)[C@@H](O)CCC(C)(C)[C@@H]3[C@H](O)[C@H](OC(C)=O)[C@@]2(C)O1 [colforsin],2,2.29,2.56,-1.53%,0.905%
Nc1c(S(=O)(=O)O)cc(Nc2cccc3ccccc23)c2c1C(=O)c1ccccc1C2=O,-0.33,-0.72,-2.22,-1.16%,-4.63%
Nc1nc2cc(-c3ccc4ncc(C(=O)N5CCOCC5)n4c3)ccc2o1,0.78,5.87,4.68,3.05%,-2.33%
CCCCC(CC)CNC(=N)NC(=N)NCCCCCCNC(=N)NC(=N)NCC(CC)CCCC (stereo not given) [alexidine],-2.11,4.36,2.23,-6.06%,-18.2%
N#Cc1cn([C@@H]2O[C@H](CO)[C@@H](O)[C@H]2O)c2ncnc(N)c12 [toyocamycin],0.31,2.87,4.68,-0.02%,-0.24%
COc1ccc(C(Cl)=C(c2ccc(OC)cc2)c2ccc(OC)cc2)cc1 [chlorotrianisene],-2.25,0.16,-0.43,-2.65%,5.78%
O=C(CC(c1ccccc1)c1ccccc1)N1CCN(C(c2ccccc2)c2ccccc2)CC1,-0.56,-1.82,-3.93,1.53%,3.27%
CC(C)(C)C(=O)C(Oc1ccc(Cl)cc1)n1ccnc1 (stereo not given) [climbazole],-1.08,1.03,-1.59,-1.58%,0.15%
CC1=C(/C=C/C(C)=C/C=C/C(C)=C/C(=O)O)C(C)(C)CCC1 [tretinoin],1,-1.08,-0.09,2.67%,7.6%
CCC(=N\O)/C(C)=C/c1ccc(F)cc1,-0.84,-0.21,0.55,-0.42%,-0.21%
CC1CNc2c(cccc2S(=O)(=O)N[C@@H](CCCNC(=N)N)C(=O)N2CC[C@@H](C)C[C@@H]2C(=O)O)C1 (mixture of isomers) [argatroban],-2.89,2.45,0.37,0.05%,-0.11%
C(#CCN1CCCC1)CN1CCCC1 [tremorine],8.56,4.46,-2.04,-3.53%,-1.73%
C[C@@H]1CC[C@H]2[C@@H](C)C(=O)O[C@@H]3O[C@@]4(C)CC[C@@H]1[C@]32OO4 [artemisinin],0.52,0.05,3.13,3.83%,1.16%
CC(=O)N[C@@H](Cc1c[nH]c2ccccc12)C(=O)OCc1cc(C(F)(F)F)cc(C(F)(F)F)c1,0.3,1.3,2.32,1.61%,4%
CCCS(=O)(=O)Nc1ccc(F)c(C(=O)c2c[nH]c3ncc(Cl)cc23)c1F,0.68,0.41,-0.45,2.16%,1.71%
O[C@@H](CN1CCC(Cc2ccc(F)cc2)CC1)c1ccc(Cl)cc1 (racemic) [eliprodil],0.81,0.95,0.19,2.59%,-0.42%
COc1cc2c(cc1OC)[C@@H]1Cc3ccc(OC)c(OC)c3CN1CC2 [rotundine],-0.42,-2.68,-1.22,4.97%,3.54%
O=S(=O)(NCC1CC1)c1ccc(Nc2nccc(N3CCCc4cc(O)ccc43)n2)cc1 [pyrintegrin],2.46,5.45,4.41,14.1%,36% (active)
C=CC(=O)N1CCN(C(=O)CNc2cc(I)c(Cl)cc2O)CC1 [K-Ras(G12C)-inhibitor-12],3.63,2.32,7.62,24.7% (active),30.4% (active)
NS(=O)(=O)c1cc2c(cc1C(F)(F)F)NCNS2(=O)=O [hydroflumethiazide],0.67,2.12,1.79,0.37%,0.46%
